Among the data in PubChem BioAssay (NCI) are growth values, retold here.

SMILES strings stand for the structures. The panel holds about 83,000 compounds, 20% with a hit somewhere; the sample as a whole holds those more often.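 Treatment: one concentration, 48 hours, 96-well format. Scoring: percent growth, with anything below 10 considered active.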 Unmarked numbers belong to inactive results. Activity calls are given as the source filed them.

Among the test systems are OVCAR-5 ovarian; OVCAR-4 ovarian; SK-OV-3 ovarian; IGROV1 ovarian; OVCAR-3 ovarian; HS 578T breast; NCI/ADR-RES ovarian; T-47D breast; BT-549 breast; MDA-MB-435 melanoma; SW-620 colon; MCF7 breast; HCT-116 colon; HCC-2998 colon; KM12 colon; OVCAR-8 ovarian.
Experiment in all cases: NCI-60 one-dose screen, 48 h (100 = growth as untreated, 0 = no growth, -100 = all killed)
Settings in all cases: 10 µM unless noted

As for `Cc1nn(-c2ccc(Cl)cc2)c2nc3c(nc12)c(=O)oc1ccccc13`, the growth was 98% in the experiment with OVCAR-5 ovarian; 113% in the experiment with OVCAR-4 ovarian; 107% in the experiment on SK-OV-3 ovarian; 119% in the experiment on IGROV1 ovarian; 118% with OVCAR-3 ovarian; 107% with HS 578T breast. Moreover, the growth is 102% in the experiment on NCI/ADR-RES ovarian; 111% in the experiment on T-47D breast; 89.8% in the experiment with BT-549 breast; 106% in the experiment with MDA-MB-435 melanoma; 104% with SW-620 colon; 99.1% in the experiment with MCF7 breast. Moreover, the growth was 105% in the experiment on HCT-116 colon, 98.2% with HCC-2998 colon and 112% in the experiment with KM12 colon.
As to `Cc1ccc(C(O)C2=CC(=O)c3ccccc3C2=O)cc1` (configuration not stated), the growth in the experiment with OVCAR-8 ovarian was 91.3%; in the experiment on OVCAR-5 ovarian, 95.4%; with SK-OV-3 ovarian it was 105%; in the experiment with IGROV1 ovarian, 89.6%; with OVCAR-3 ovarian it was 93.3%; in the experiment on HS 578T breast it was 104%. Further, the growth was 96.4% in the experiment with NCI/ADR-RES ovarian; 76.5% in the experiment on T-47D breast; 63.1% in the experiment with BT-549 breast; 102% with MDA-MB-435 melanoma; 95% with SW-620 colon; 87.1% with MCF7 breast. The growth with HCT-116 colon was 91.7%; with HCC-2998 colon, 101%; in the experiment on KM12 colon, 96%.
Turning to `N#CCCN(CCO)c1ccccc1`, the growth in the experiment with OVCAR-8 ovarian was 102%; in the experiment on OVCAR-5 ovarian, 108%; with SK-OV-3 ovarian, 101%; in the experiment with OVCAR-3 ovarian, 105%; in the experiment with HS 578T breast it was 102%; in the experiment on NCI/ADR-RES ovarian, 112%. Further, the growth with T-47D breast was 92%; with BT-549 breast it was 91.7%; in the experiment with SW-620 colon, 102%; in the experiment with MCF7 breast, 93.6%; with HCT-116 colon, 100%; with HCC-2998 colon, 129%. Besides, the growth in the experiment on KM12 colon is 110%.
For the compound `Cc1c(C(N)=O)sc2c1c(=O)n(Cc1ccccc1)c1nnc(S(=O)(=O)CC(=O)Nc3ccc(Cl)cc3)n21`, the growth in the experiment on OVCAR-5 ovarian was 82.7%; with SK-OV-3 ovarian it was 18.7%; in the experiment on OVCAR-3 ovarian, 5.69% (active); with HS 578T breast, 17.8%; in the experiment on NCI/ADR-RES ovarian, 108%; in the experiment on T-47D breast, 21.8%. Also, the growth is 75.7% in the experiment with BT-549 breast; 46.2% in the experiment with MDA-MB-435 melanoma; 39.6% in the experiment with SW-620 colon; 73.5% with MCF7 breast; 15% with HCT-116 colon; 26% in the experiment with HCC-2998 colon. Further, the growth in the experiment with KM12 colon was 55%.
Regarding `c1ccc(-c2nn[nH]n2)c(-c2ccc(CN3CCN(c4nsc5ccccc45)CC3)cc2)c1`, the growth in the experiment on OVCAR-5 ovarian was 96.8%; in the experiment on OVCAR-4 ovarian it was 85.6%; in the experiment on SK-OV-3 ovarian, 105%; in the experiment on IGROV1 ovarian, 113%; in the experiment on OVCAR-3 ovarian it was 91.4%; with HS 578T breast, 105%. Besides, the growth was 92% in the experiment on NCI/ADR-RES ovarian; 68.7% in the experiment with T-47D breast; 106% in the experiment on BT-549 breast; 92.2% with MDA-MB-435 melanoma; 88.7% in the experiment with SW-620 colon; 85.6% in the experiment on MCF7 breast. For the same compound, the growth in the experiment with HCT-116 colon is 76.9%; with KM12 colon it was 101%.
In the case of `CCc1ccc(CCN2C(=O)c3ccccc3C2=O)nc1`, the growth in the experiment on OVCAR-8 ovarian is 102%; in the experiment with OVCAR-5 ovarian, 129%; in the experiment with OVCAR-4 ovarian it was 101%; with SK-OV-3 ovarian it was 98.1%; in the experiment with HS 578T breast, 119%; in the experiment with NCI/ADR-RES ovarian, 128%. Also, the growth with T-47D breast was 94.8%; in the experiment with MDA-MB-435 melanoma it was 98.9%; in the experiment on SW-620 colon, 107%; in the experiment with MCF7 breast, 89.5%; with HCT-116 colon it was 109%; in the experiment with HCC-2998 colon it was 112%. The growth with KM12 colon is 103%.
For the compound `COC(=O)[C@]1(CCSC)N[C@H](c2cn(-c3ccccc3)nc2C)[C@@H]2C(=O)N(c3ccccc3)C(=O)[C@@H]21`, the growth is 104% in the experiment on OVCAR-5 ovarian; 106% in the experiment on OVCAR-4 ovarian; 95.2% in the experiment on SK-OV-3 ovarian; 118% with IGROV1 ovarian; 98.7% with OVCAR-3 ovarian; 93.7% with HS 578T breast. Also, the growth was 91% with NCI/ADR-RES ovarian; 108% with T-47D breast; 95.5% in the experiment on BT-549 breast; 106% with MDA-MB-435 melanoma; 107% with SW-620 colon; 98.5% in the experiment on MCF7 breast. For the same compound, the growth is 98.3% with HCT-116 colon, 95.2% with HCC-2998 colon and 107% with KM12 colon.
Regarding `CN(C(=O)c1ccccc1)N(C)C(=O)c1ccccc1`, the growth was 103% with OVCAR-8 ovarian; 99.3% in the experiment on OVCAR-5 ovarian; 105% in the experiment with SK-OV-3 ovarian; 95.2% in the experiment on IGROV1 ovarian; 127% with OVCAR-3 ovarian; 109% in the experiment with HS 578T breast. The growth in the experiment with NCI/ADR-RES ovarian was 108%; in the experiment with T-47D breast it was 94.5%; in the experiment on BT-549 breast, 97%; with SW-620 colon, 106%; in the experiment on MCF7 breast, 95.2%; in the experiment on HCT-116 colon, 100%. The growth with HCC-2998 colon is 116%; in the experiment on KM12 colon it was 113%.
Consider `CC(=O)c1cc(C(=O)c2ccc3c(c2)Sc2ccccc2N3)c2c(C)cc(C)cn12`, for which the growth is 39.7% in the experiment on OVCAR-5 ovarian; 39.8% in the experiment with OVCAR-4 ovarian; 21% in the experiment with SK-OV-3 ovarian; 28.3% in the experiment on IGROV1 ovarian; -26.1% (active) in the experiment with OVCAR-3 ovarian; 20.5% in the experiment on HS 578T breast. The growth with NCI/ADR-RES ovarian was 12.9%; with T-47D breast it was 48.2%; with BT-549 breast, 28.5%; in the experiment with MDA-MB-435 melanoma, -22.1% (active); in the experiment with SW-620 colon it was 20.8%; with MCF7 breast, 15.1%. In addition, the growth in the experiment on HCT-116 colon was 3.76% (active); in the experiment with HCC-2998 colon, 18%; in the experiment with KM12 colon, 11.1%.
Consider `Cc1nn(-c2ccccc2)c2nc3c(nc12)C(=O)CCC3`, for which the growth in the experiment with OVCAR-5 ovarian is 104%; in the experiment on OVCAR-4 ovarian it was 81.4%; with SK-OV-3 ovarian it was 99.7%; in the experiment on IGROV1 ovarian it was 96.6%; in the experiment with OVCAR-3 ovarian, 98.8%; in the experiment on HS 578T breast, 97.1%. The growth with NCI/ADR-RES ovarian is 94.8%; in the experiment with T-47D breast it was 79.2%; in the experiment on BT-549 breast, 90.9%; in the experiment on MDA-MB-435 melanoma it was 98.1%; in the experiment on SW-620 colon it was 105%; in the experiment with MCF7 breast, 84.9%. Also, the growth is 91.6% with HCT-116 colon, 92% with HCC-2998 colon and 87.1% in the experiment with KM12 colon.
In the case of `Cc1ccc(NC(=O)CSc2nnc3n(Cc4ccccc4)c(=O)c4c(C)c(C(N)=O)sc4n23)cc1`, the growth in the experiment on OVCAR-5 ovarian was 75.8%; in the experiment with OVCAR-4 ovarian it was -62.3% (active); in the experiment with SK-OV-3 ovarian it was -7.67% (active); in the experiment with IGROV1 ovarian, 50.8%; in the experiment on OVCAR-3 ovarian it was 9.55% (active); in the experiment with HS 578T breast it was 6.99% (active). The growth with NCI/ADR-RES ovarian was 92.8%; with T-47D breast, -19.7% (active); with BT-549 breast it was 74.3%; in the experiment on MDA-MB-435 melanoma, 31.5%; in the experiment on SW-620 colon it was 53.7%; in the experiment with MCF7 breast it was 44.8%. Moreover, the growth is 9.8% (active) in the experiment on HCT-116 colon, 34.3% in the experiment with HCC-2998 colon and 51.2% in the experiment with KM12 colon.
